This passage reports growth results from PubChem BioAssay (NCI).

Some test systems named below: DU-145 prostate; K-562 leukemia; MALME-3M melanoma; MDA-MB-231 breast; SF-268 CNS; SF-295 CNS; SF-539 CNS; M14 melanoma; RXF 393 renal; UACC-257 melanoma.
Experiment in all cases: NCI-60 one-dose screen, 48 h (100 = growth as untreated, 0 = no growth, -100 = all killed)
What all share (details): 10 µM unless noted

Compounds without any hit were thinned out: in the full panel of roughly 83,000, 20% have a hit.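 Growth was measured after 48 h exposure to one concentration of compound in 96-well plates. Values under 10 count as active.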 Unmarked numbers belong to inactive results. Activity calls are given as the source filed them.

As to `COC(=O)[C@@H](C)C[C@H](Cc1ccc(F)cc1)NC(=O)c1csc([C@@H](C[C@H](C(C)C)N(C)C(=O)[C@@H](NC(=O)[C@H]2CCCCN2C)C(C)C)OC(C)=O)n1`, the growth is 13.5% in the assay with DU-145 prostate; 8.92% (active) in the assay with K-562 leukemia; 47% in the assay on MALME-3M melanoma; 4.87% (active) in the assay with MDA-MB-231 breast; 27% in the assay with SF-268 CNS; 8.69% (active) in the assay on SF-295 CNS. The growth is -6.38% (active) in the assay on SF-539 CNS and -5.96% (active) in the assay on M14 melanoma.
As for `CN(C)C(=O)Oc1ccccc1-c1ccccc1`, the growth in the assay with DU-145 prostate was 111%; in the assay with K-562 leukemia it was 89.5%; with MALME-3M melanoma, 110%; with MDA-MB-231 breast, 110%; with SF-268 CNS it was 102%; with SF-295 CNS it was 97.4%. The growth in the assay on SF-539 CNS and in the assay with M14 melanoma was 103% in each case.
Consider `CC[C@H](C)[C@H](NC(=O)[C@H]1CCCCN1C)C(=O)N(C)[C@H](CCc1nc(C(=O)N[C@@H](Cc2ccccc2)C[C@H](C)C(=O)OC)cs1)C(C)C`, for which the growth was 6.52% (active) in the assay on DU-145 prostate; 9.7% (active) in the assay on K-562 leukemia; 65.4% in the assay with MALME-3M melanoma; 11.8% in the assay with MDA-MB-231 breast; 19.6% with SF-268 CNS; 7.05% (active) with SF-295 CNS. Further, the growth with SF-539 CNS was 0.775% (active); in the assay on M14 melanoma, -15.3% (active).
Consider `ClCCN(CCCl)c1ccc(-n2cnc3c(Cl)ncnc32)cc1`, for which the growth with DU-145 prostate was 21.9%; in the assay with K-562 leukemia, -2.07% (active); in the assay with MDA-MB-231 breast, 62.9%; in the assay on RXF 393 renal it was -57.2% (active); in the assay with SF-268 CNS it was -11.9% (active); with SF-295 CNS, 87%. Further, the growth in the assay with SF-539 CNS was 115%; in the assay on UACC-257 melanoma, 49.7%; with M14 melanoma, 33.3%.
In the case of `ClCCN(CCCl)c1ccc(/C=N/Nc2ncnc3nc[nH]c23)cc1`, the growth in the assay on DU-145 prostate was 62.8%; in the assay with K-562 leukemia, 61.2%; with MALME-3M melanoma, 106%; in the assay on MDA-MB-231 breast, 96.2%; in the assay with SF-268 CNS, 58.9%; in the assay on SF-295 CNS, 57.8%. For the same compound, the growth with SF-539 CNS is 72.7%; in the assay with UACC-257 melanoma it was 106%; in the assay on M14 melanoma, 76.7%.
Regarding `CC(=O)[O][Hg][c]1c(N)c(C)cc(C)c1F`, the growth in the assay on DU-145 prostate was 36.3%; in the assay with K-562 leukemia it was 5.95% (active); with MALME-3M melanoma, -72.4% (active); with MDA-MB-231 breast, 7.24% (active); in the assay on SF-268 CNS, -15.5% (active); in the assay with SF-295 CNS it was 73%. The growth in the assay with SF-539 CNS is 28.3%; with UACC-257 melanoma it was 31%; in the assay on M14 melanoma it was 5.84% (active).
Take `COC(=O)[C@@H](C)C[C@H](Cc1ccc(F)cc1)NC(=O)c1csc([C@@H](C[C@H](C(C)C)N(C)C(=O)[C@@H](NC(=O)[C@H]2CCCCN2C)C2CC2)OC(C)=O)n1`: the growth was 13.1% in the assay on DU-145 prostate; 9.43% (active) with K-562 leukemia; 55.2% in the assay with MALME-3M melanoma; 13.3% with MDA-MB-231 breast; 30.9% with SF-268 CNS; 2.38% (active) in the assay with SF-295 CNS. Moreover, the growth in the assay with SF-539 CNS was -4.81% (active); with M14 melanoma it was 1.41% (active).
For the compound `O=C1C=C(N2C3C4CCC(C4)C32)C(=O)C=C1c1ccccc1` (stereo not drawn), the growth is 105% with DU-145 prostate; 32.9% with K-562 leukemia; 55.4% in the assay on MALME-3M melanoma; 76.6% in the assay with MDA-MB-231 breast; 89.6% with SF-268 CNS; 96.5% in the assay with SF-539 CNS. Also, the growth is 73.1% in the assay on UACC-257 melanoma and 111% in the assay on M14 melanoma.
Turning to `C=C1[C@@H](C)[C@H]2[C@H](Cc3ccccc3)NC(=O)[C@]23[C@@H](O)/C=C/[C@@](C)(O)C(=O)[C@@H](C)C/C=C/[C@H]3[C@@H]1O`, the growth is 82.9% with DU-145 prostate; 52% with K-562 leukemia; 62.5% in the assay on MALME-3M melanoma; 32.9% in the assay with MDA-MB-231 breast; 24.5% in the assay with SF-268 CNS; 39.2% with SF-295 CNS. In addition, the growth was 21.9% with SF-539 CNS and 68.8% in the assay with M14 melanoma.
Consider `O=C(O)C(O)C(O)C1[O][Sb]([c]2ccc([N+](=O)[O-])cc2)[O]C1CO` (stereo not drawn), for which the growth in the assay with DU-145 prostate is 116%; in the assay on K-562 leukemia, 99.6%; in the assay on MALME-3M melanoma, 116%; with MDA-MB-231 breast it was 99.3%; with SF-268 CNS, 106%; with SF-295 CNS it was 101%. Further, the figures for the growth in the assay with SF-539 CNS, in the assay with UACC-257 melanoma and with M14 melanoma were 102%, 95.7% and 106%, respectively.
As to `COC(=O)C1OC(Oc2ccc(N(CCCl)CCCl)cc2)C(OC(C)=O)C(OC(C)=O)C1OC(C)=O` (stereo not drawn), the growth is 104% in the assay on DU-145 prostate; 94.6% in the assay with K-562 leukemia; 96.1% in the assay on MALME-3M melanoma; 88.5% with MDA-MB-231 breast; 79.1% in the assay with SF-268 CNS; 53.1% with SF-295 CNS. For the same compound, the growth is 70.9% in the assay on SF-539 CNS, 79.6% in the assay with UACC-257 melanoma and 102% in the assay on M14 melanoma.
Take `C=CCc1cc2c(cc1OCC)OCO2`: the growth is 108% in the assay with DU-145 prostate; 114% in the assay on K-562 leukemia; 116% in the assay with MALME-3M melanoma; 110% in the assay on MDA-MB-231 breast; 94.8% with SF-268 CNS; 93.6% with SF-295 CNS. Moreover, the growth in the assay with SF-539 CNS was 99.1%; with UACC-257 melanoma, 105%; in the assay on M14 melanoma, 92.9%.
Consider `CC(=O)O[C@@H]1CC[C@]2(C)[C@H]3CC[C@]4(C)C(=O)CC[C@H]4[C@@H]3C[C@@H]3SC(N)=N[C@@]32C1`, for which the growth in the assay on DU-145 prostate was 79.2%; in the assay on MALME-3M melanoma it was 55.4%; in the assay with MDA-MB-231 breast it was 68.2%; with RXF 393 renal it was 79.7%; with SF-268 CNS it was 73.9%; in the assay with SF-295 CNS, 42.7%. The growth was 51.3% in the assay with SF-539 CNS, 67.1% in the assay with UACC-257 melanoma and 41.1% in the assay with M14 melanoma.
Consider `O=P(N1CC1)(N1CC1)N1CCc2ccccc21`, for which the growth in the assay with DU-145 prostate was 112%; in the assay on MALME-3M melanoma, 109%; with MDA-MB-231 breast it was 104%; in the assay with RXF 393 renal, 109%; in the assay on SF-268 CNS, 103%; in the assay with SF-539 CNS, 105%. Besides, the results for the growth in the assay on UACC-257 melanoma and with M14 melanoma were 110% and 104%, respectively.
Consider `COC(=O)CCC1=C(C)c2cc3[n-]c(cc4nc(cc5[n-]c(cc1n2)c(CCC(=O)OC)c5C)C=C4C)cc3C.[Cd+2]`, for which the growth with DU-145 prostate was 9.35% (active); in the assay on MALME-3M melanoma, 20.5%; in the assay with MDA-MB-231 breast, 34.9%; with RXF 393 renal, 65.7%; in the assay on SF-268 CNS it was 11.6%; in the assay on SF-295 CNS, 61.9%. The growth is 62.2% with SF-539 CNS, 78.7% in the assay with UACC-257 melanoma and 57.9% in the assay on M14 melanoma.
